Rows were chosen to be rich in hits. Some 19% of all compounds tested hit in one or more screens of this group.
HT1080NT lethal – qHTS for induction of synthetic lethality in tumor cells producing 2HG: qHTS for the HT-1080-NT fibrosarcoma cell line. HT-1080-NT fibrosarcoma viability, CellTiter-Glo ATP luminescence, 48 h. Potency, µM (titrated, usually from 46.1 µM), inactives show top-dose activity, negative = less viability, usual class: cytotoxic. 360,000 compounds, 1.6% hits. AID 686970, 2013;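 note: NT is the 2HG producing partner of a matched IDH1 knockdown line; potency is the fitted concentration of half-maximal effect; 0% = DMSO-treated cells and -100% = media-only wells without cells; nearly all actives have a fitted effect of over 55% in size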
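Luminescent CellTiter-Glo readout after 48 hours of compound exposure at 37 degrees C defined viability of HT-1080-NT cells. Activity was normalized to DMSO wells and cell-free media wells; concentration-response curves were fitted and assigned curve classes.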
IL1B secr inh – qHTS for Inhibitors of Inflammasome Signaling: IL-1-beta AlphaLISA Primary Screen. activity change, % at 57.5 µM. THP-1 LPS/ATP IL-1B secretion, AlphaLISA, 16 h; stronger effect = lower value. 360,000 compounds, 4.7% hits; in the data active = activity change below about -50%; inconclusive = mostly about -30% to -49%
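THP-1 cells pretreated 1 hr with compounds (up to 57.5 uM final), then stimulated with LPS (250 ng/mL final) plus ATP (1.25 mM final); secreted IL-1B measured by AlphaLISA after 16 hr, decreased signal indicating inhibition.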
HT1080 IDH1KD tx – qHTS for induction of synthetic lethality in tumor cells producing 2HG: qHTS for the HT-1080-IDH1KD cell line; HT-1080 IDH1 knockdown viability, ATP luminescence, 48 h; Potency, µM (highest dose often 46.1 µM), for the others: at the highest dose activity, negative = toxicity, hits mostly cytotoxic; 360,000 compounds, 2% hits;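 note: potency is the fitted concentration of half-maximal effect; 0% = DMSO wells and -100% = cell-free medium wells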
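Viability of IDH1-knockdown HT-1080 fibrosarcoma cells was assessed by CellTiter-Glo after 48 h at 37 °C with titrated compound; concentration-effect curves were classified by fit quality and response size.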
TDP1 cell noCPT – qHTS for Inhibitors of human tyrosyl-DNA phosphodiesterase 1 (TDP1): qHTS in cells in absence of CPT; DT40 Tdp1-/- hTDP1 cells, no CPT, ATP luminescence, 48 h; Potency, µM (doses to about 46.2 µM), for inactives: at the highest dose activity change, negative = growth inhibition, most hits filed as inhibitors; 420,000 compounds, 15% hits; note: potency is the fitted concentration of half-maximal effect; nearly all actives have a fitted effect of over 55% in size
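Chicken DT40 Tdp1-/- cells complemented with human TDP1, screened without camptothecin (DMSO vehicle only), 400 cells/well. Compounds pin-transferred, cells incubated at 37 °C for at least 48 hr. Growth read as ATP-dependent luminescence (CellTiter-Glo, 30 min at RT).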
DT40 TDP1 CPT – qHTS for Inhibitors of human tyrosyl-DNA phosphodiesterase 1 (TDP1): qHTS in cells in presence of CPT | Potency, µM (top dose mostly 46.2 µM), for inactives: at the top dose activity change, negative = growth inhibition, hits mostly inhibitors | AID 686979, 2013 | chicken DT40 Tdp1-/-;hTDP1 cells + 20 nM CPT, ATP luminescence, 48 h | 420,000 compounds, 12% hits; note: potency is the fitted concentration of half-maximal effect; nearly all actives have a fitted effect of over 55% in size
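Chicken DT40 Tdp1-/- cells stably complemented with human TDP1 were seeded at 400 cells/well in medium containing 20 nM camptothecin, exposed to pin-transferred compounds, and grown at 37 °C for at least 48 hr. Viability was read as ATP luminescence.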
Active calls of the source: *; u = inconclusive; x = not tested or not shown. Unless noted, calls come from the whole dose curve; as a rule, active = well fitted curve in the direction sought with a large enough effect; inconclusive = small, poorly fitted or top-dose-only effect, or another doubt; inactive = no such curve, though single readings can be large; an effect the other way counts as inactive or inconclusive. Unless noted, % is set by controls: 0 for no effect and ±100 for the full control effect.

SMILES	HT1080NT lethal	IL1B secr inh	HT1080 IDH1KD tx	TDP1 cell noCPT	DT40 TDP1 CPT
CCN1C(c2ccc(F)cc2)=CS/C1=C(/C#N)c1nnc2n1-c1ccccc1SC2	6%	-13	5%	u	u
C[C@H]1CN([C@@H](C)CO)S(=O)(=O)c2ccc(-c3ccc(C#N)cc3)cc2O[C@H]1CN(C)C(=O)CN(C)C	4%	13	14%	6%	-3%
CCOC(=O)C1(CCOc2ccccc2)CCN(Cc2cccc(OC)c2OC)CC1	u	-88*	u	21µM*	u
CC(C)CCNC(=O)C(c1ccc(O)cc1)N(Cc1cccs1)C(=O)C1COc2ccccc2O1 (centres undefined)	u	-73*	u	16µM*	23µM*
Cc1ccc(S(=O)(=O)N2CCCCC2)cc1C(=O)N(C)CC(=O)Nc1ccc(Cl)c(C(F)(F)F)c1	10%	-56*	3%	u	u
CCOc1cccc(C2C=C(c3ccc4c(c3)OCO4)NC(c3ccc(Cl)cc3)N2)c1O (centres undefined)	x	x	x	13µM*	10µM*
COc1cc(C(=O)OCC(=O)NCc2ccco2)cc(OC)c1OC	6%	-67*	2%	-18%	1%
CN(C)CCN(C)Cc1c2ccccc2c(CN(C)CCN(C)C)c2ccccc12	u	-84*	21µM*	18µM*	18µM*
O=C(CN1CCN(c2ccc(O)cc2)CC1)NCC(=O)Nc1ccc(F)c(F)c1F	-16%	-4	-2%	u	u
CC(=O)N1CCc2c(sc3c2c(=O)n(-c2ccccc2C)c(=O)n3CC(=O)c2ccccc2)C1	x	x	x	-23%	-2%
CCCCn1c(SCC(=O)N2CCCc3ccccc32)nc2c1c(=O)n(C)c(=O)n2C	5%	22	7%	22µM*	18µM*
Cc1ccc(-n2cc(CN3CCN(C(=O)c4ncn[nH]4)CC3)c(-c3ccc(F)cc3)n2)cc1	26%	-59*	-4%	23µM*	u
Cc1nn(C)c(Nc2ccc(Br)cc2)c1Br	-30%	-55*	u	18µM*	15µM*
O=C(COC(=O)c1ccccc1Cc1ccccc1)Nc1ccc(SC(F)F)cc1	6%	-93*	1%	u	u
CCOc1ccc(S(=O)(=O)N2CCOCC2)cc1[N+](=O)[O-]	9%	-9	7%	-7%	-11%
CCCCc1ccc(NC(=S)NCc2cccc(OC)c2)cc1	-10%	-79*	-16%	u	u
COc1cccc(N(C(=O)Cn2nnc(-c3ccc(F)cc3)n2)C(C(=O)NCC2CCCO2)c2ccc(Cl)cc2)c1 (centres undefined)	-1%	-8	-1%	u	u
O=C(Nc1ccc(S(=O)(=O)N2CCOCC2)cc1)c1cccc([N+](=O)[O-])c1	-11%	-4	-9%	-14%	u
COc1ccccc1N1CCN(c2ccc(-c3nc(-c4ccccc4)no3)cc2[N+](=O)[O-])CC1	x	x	x	9.2µM*	12µM*
Cc1cccc(Nc2nc(-c3ccc(O)c(O)c3)cs2)n1	u	-4	u	1.6µM*	2.1µM*
O=C(NCC(=O)N1CCC2(CC1)NCCc1[nH]cnc12)c1ccccc1F	0%	15	14%	22%	-1%
COc1ccc(CCn2c(S)nc3ccccc3c2=O)cc1	9%	48	30%	19%	-1%

Source: PubChem BioAssay (National Center for Advancing Translational Sciences (NCATS))
